Test results reported in article PMC4336329 (PLoS ONE, 2015).
Screen size: about 310,000 compounds; about 14,000 (4.5%) showed an effect of 50% or more. The effect is printed as a negative number. What follows is part of a selection rich in strong results, with near analogues and random picks from the rest.

Biological target: human ether-à-go-go-related gene (hERG) potassium channel (human, UniProt Q12809)
Experiment: primary screen, population patch clamp on CHO cells stably expressing hERG; higher = less effect of the substance
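Also: peak tail current of the secondary pulse compared with the same well before compound.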

human ether-à-go-go-related gene (hERG) potassium channel, sequence (Q12809 whole entry, looked up): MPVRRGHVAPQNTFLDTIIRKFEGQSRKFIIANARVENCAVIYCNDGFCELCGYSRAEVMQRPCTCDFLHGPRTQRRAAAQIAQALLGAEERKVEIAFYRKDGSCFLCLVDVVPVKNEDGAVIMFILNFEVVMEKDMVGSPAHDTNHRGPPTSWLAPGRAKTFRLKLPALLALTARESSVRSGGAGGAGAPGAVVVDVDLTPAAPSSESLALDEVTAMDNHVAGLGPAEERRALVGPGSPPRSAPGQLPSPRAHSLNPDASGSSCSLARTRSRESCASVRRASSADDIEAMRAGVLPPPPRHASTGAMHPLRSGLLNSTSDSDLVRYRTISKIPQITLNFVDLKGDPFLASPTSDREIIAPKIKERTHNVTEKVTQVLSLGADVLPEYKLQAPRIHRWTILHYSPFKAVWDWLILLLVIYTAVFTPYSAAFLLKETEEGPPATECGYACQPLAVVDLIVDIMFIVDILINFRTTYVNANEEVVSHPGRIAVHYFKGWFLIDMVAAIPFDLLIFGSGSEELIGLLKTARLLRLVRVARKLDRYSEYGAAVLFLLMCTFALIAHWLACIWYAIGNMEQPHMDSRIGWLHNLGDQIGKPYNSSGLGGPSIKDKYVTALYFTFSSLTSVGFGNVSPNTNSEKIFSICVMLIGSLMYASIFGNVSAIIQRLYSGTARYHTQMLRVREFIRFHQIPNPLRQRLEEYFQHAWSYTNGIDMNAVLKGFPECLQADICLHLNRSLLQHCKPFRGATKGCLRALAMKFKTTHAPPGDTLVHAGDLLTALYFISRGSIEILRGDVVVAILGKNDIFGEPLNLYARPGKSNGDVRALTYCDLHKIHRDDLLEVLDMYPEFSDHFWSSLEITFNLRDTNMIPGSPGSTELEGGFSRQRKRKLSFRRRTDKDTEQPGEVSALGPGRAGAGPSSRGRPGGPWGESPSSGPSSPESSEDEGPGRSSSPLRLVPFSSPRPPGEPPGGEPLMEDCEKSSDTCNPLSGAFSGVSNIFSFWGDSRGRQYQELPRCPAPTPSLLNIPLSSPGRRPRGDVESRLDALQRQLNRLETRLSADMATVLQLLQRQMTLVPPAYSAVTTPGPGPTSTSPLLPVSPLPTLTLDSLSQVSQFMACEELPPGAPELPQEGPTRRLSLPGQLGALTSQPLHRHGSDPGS

In order of falling “hERG current change (%, negative = inhibition) at 10uM” value:
1. O=C(N/N=C/c1ccc(Cl)cc1Cl)C(=O)NC1CC1  17.4%
2. COc1cccc(/C=C/C2=CC(C)(C)NC(=S)N2)c1  16%
3. O=C(N/N=C/c1cccnc1)c1ccc(NC(=O)c2cccc(Cl)c2)cc1  15.3%
4. COCCNC(=O)c1cc2cc3ccc(OC)cc3nc2o1  12.8%
5. COc1ccc(CCN(Cc2cccs2)S(=O)(=O)c2ccc(-n3cnnn3)c(OC)c2)cc1OC  10.4%
6. Cc1ccccc1NC(=O)NC1(C(=O)N2CCCC2)CCCCC1  9.33%
7. Cc1ccc2cc3cc(C(=O)NC4CC4)oc3nc2c1  8.43%
8. Cc1ccc2cc3cc(C(=O)NCCC(C)C)oc3nc2c1  8.43%
9. COc1ccc2cc3cc(C(=O)NCCC(C)C)oc3nc2c1  6.93%
10. Nc1nonc1C(=O)OCC(=O)c1ccc(Cl)cc1  4.6%
11. COc1cc(S(=O)(=O)N(Cc2ccccc2)Cc2ccccn2)ccc1-n1cnnn1  2.81%
12. COc1cc(S(=O)(=O)N(CCc2ccccc2)Cc2cccs2)ccc1-n1cnnn1  -3.57%
13. Cl.NCC(O)(c1ccc(Cl)cc1)c1ccc(Cl)cc1  -5.47%
14. CCN(CC)CCNC(=O)c1cc2cc3ccc(OC)cc3nc2o1  -18%
15. CN1CCN(CC(C)(C)NS(=O)(=O)c2ccc(Cl)cc2)CC1  -20.4%
16. Cc1cccc(Cl)c1NC(=O)N1CCCN(c2nc3ccc(Cl)cc3s2)CC1  -20.6%
17. COc1ccc(CN(C2CCCC2)S(=O)(=O)c2ccc(-n3cnnn3)c(OC)c2)cc1OC  -28.1%
18. CCCCN(C)CCNC(=O)c1cc2cc3ccc(OC)cc3nc2o1  -43%
19. COc1ccc(CN(C2CCCC2)S(=O)(=O)c2ccc(-n3cnnn3)cc2)cc1  -43.8%
20. COc1ccc(CN(Cc2ccccn2)S(=O)(=O)c2ccc(-n3cnnn3)c(OC)c2)cc1  -47.2%
21. COc1ccc(CCN(Cc2cccs2)S(=O)(=O)c2ccc(-n3cnnn3)cc2)cc1OC  -52.5%
22. CCCN(CCC)CCCNC(=O)c1cc2cc3ccc(OC)cc3nc2o1  -52.8%
23. CCCCN(CC)CCCNC(=O)c1cc2cc3ccc(C)cc3nc2o1  -53.4%
24. COc1ccc(CN(C2CCCC2)S(=O)(=O)c2ccc(-n3cnnn3)cc2)cc1OC  -64%
25. CCCCN(CC)CCCNC(=O)c1cc2cc3ccc(OC)cc3nc2o1  -64.5%
26. COc1ccc(CN(Cc2ccccn2)S(=O)(=O)c2ccc(-n3cnnn3)cc2)cc1  -72.7%
27. CN1CCN(CC(O)(c2ccc(Cl)cc2)c2ccc(Cl)cc2)CC1  -73.3%
